# Paper PMC7862700, “An all-to-all approach to the identification of sequence-specific readers for epigenetic DNA modifications on cytosine”
# Columns and labels:
# Assay in all cases: DAPPL (digital affinity profiling via proximity ligation, sequencing); 10 mM Tris-HCl pH 7.5, 50 mM NaCl, 1 mM DTT, 4% glycerol, room temperature, 30 min; GST-TFs on glutathione beads, 16-mer random dsDNA library, 0.1% formaldehyde crosslink after washing; high values mean tight binding
# FLI1 = molecular target: T1, FLI1 (Homo sapiens, UniProt Q01543 1-452); settings: protein: recombinant; tags: N-terminal GST; dsDNA, one strand shown
# T1 sequence: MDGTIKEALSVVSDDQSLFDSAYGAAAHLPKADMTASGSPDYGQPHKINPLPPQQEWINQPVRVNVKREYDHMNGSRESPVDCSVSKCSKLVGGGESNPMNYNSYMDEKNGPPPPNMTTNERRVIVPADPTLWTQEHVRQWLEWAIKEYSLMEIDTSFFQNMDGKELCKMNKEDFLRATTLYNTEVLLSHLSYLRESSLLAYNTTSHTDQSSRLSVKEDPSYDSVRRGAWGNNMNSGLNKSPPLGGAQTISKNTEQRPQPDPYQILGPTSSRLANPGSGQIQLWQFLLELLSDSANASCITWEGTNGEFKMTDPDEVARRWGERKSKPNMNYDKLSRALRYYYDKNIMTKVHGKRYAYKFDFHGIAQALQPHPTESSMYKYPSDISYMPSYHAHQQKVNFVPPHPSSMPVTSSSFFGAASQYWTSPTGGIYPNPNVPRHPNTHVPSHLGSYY
# Procedure, shortened: (§1)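 Yeast served to express human transcription factors as GST fusions, which were then captured on glutathione beads and labelled with DNA barcodes. Pooled with a tag-only sample, they were incubated with 200 nmole of a 16-mer random double-stranded DNA library for 30 min at room temperature in Tris/NaCl/DTT/glycerol buffer, washed, crosslinked with 0.1% formaldehyde, ligated by proximity, amplified by PCR and sequenced. Dividing each hexamer's read frequency for a factor by its frequency for the tag-only sample gives the binding signal.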
# ELK1 = molecular target: T2, ELK1 (Homo sapiens, UniProt P19419 1-428); settings: protein: recombinant; tags: N-terminal GST; dsDNA, one strand shown
# T2 sequence: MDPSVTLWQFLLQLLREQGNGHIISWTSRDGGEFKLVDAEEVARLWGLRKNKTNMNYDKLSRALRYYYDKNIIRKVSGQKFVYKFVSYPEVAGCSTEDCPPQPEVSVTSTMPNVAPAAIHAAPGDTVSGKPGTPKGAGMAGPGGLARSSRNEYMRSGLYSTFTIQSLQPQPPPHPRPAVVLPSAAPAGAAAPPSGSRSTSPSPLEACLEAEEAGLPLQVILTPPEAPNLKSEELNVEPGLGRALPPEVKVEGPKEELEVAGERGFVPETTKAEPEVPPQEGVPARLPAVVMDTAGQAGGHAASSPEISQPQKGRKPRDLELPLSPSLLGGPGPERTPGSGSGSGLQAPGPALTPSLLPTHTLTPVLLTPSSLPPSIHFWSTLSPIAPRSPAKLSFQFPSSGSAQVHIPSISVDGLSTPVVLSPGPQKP
# Procedure, shortened: as §1
# GABPA = molecular target: T3, GABPA (Homo sapiens, UniProt Q06546 1-454); settings: protein: recombinant; tags: N-terminal GST; dsDNA, one strand shown
# T3 sequence: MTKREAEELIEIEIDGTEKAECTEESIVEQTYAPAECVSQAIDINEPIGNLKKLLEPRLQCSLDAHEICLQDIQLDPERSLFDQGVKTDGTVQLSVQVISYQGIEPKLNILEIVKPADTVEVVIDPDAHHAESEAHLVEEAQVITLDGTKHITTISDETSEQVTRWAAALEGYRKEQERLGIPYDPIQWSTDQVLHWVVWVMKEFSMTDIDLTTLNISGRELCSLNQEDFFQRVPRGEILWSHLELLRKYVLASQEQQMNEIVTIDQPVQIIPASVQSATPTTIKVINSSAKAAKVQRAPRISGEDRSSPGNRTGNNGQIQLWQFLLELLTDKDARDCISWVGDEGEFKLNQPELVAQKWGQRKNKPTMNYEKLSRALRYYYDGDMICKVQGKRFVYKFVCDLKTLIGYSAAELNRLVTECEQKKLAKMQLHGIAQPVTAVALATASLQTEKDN
# Procedure, shortened: as §1
# ERG = molecular target: T4, ERG (Homo sapiens, UniProt P11308 1-479); settings: protein: recombinant; tags: N-terminal GST; dsDNA, one strand shown
# T4 sequence: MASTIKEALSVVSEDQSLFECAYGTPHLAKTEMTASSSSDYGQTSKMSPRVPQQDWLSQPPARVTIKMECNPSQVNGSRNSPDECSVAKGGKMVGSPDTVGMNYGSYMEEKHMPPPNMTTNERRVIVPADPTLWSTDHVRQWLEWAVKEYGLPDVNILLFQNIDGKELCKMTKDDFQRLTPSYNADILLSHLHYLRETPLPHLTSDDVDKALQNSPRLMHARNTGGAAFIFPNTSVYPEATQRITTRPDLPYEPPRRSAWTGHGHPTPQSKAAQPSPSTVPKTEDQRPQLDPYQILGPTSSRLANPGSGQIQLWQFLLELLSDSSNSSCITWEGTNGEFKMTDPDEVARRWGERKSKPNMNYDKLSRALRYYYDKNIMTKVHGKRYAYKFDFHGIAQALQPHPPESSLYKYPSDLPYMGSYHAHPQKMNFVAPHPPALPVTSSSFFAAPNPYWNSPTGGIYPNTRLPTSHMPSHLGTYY
# Procedure, shortened: as §1
# ELF1 = ELF1 (Homo sapiens, UniProt P32519 1-619); settings: protein: recombinant; tags: N-terminal GST; dsDNA, one strand shown
# Sequence of ELF1 (P32519 whole entry): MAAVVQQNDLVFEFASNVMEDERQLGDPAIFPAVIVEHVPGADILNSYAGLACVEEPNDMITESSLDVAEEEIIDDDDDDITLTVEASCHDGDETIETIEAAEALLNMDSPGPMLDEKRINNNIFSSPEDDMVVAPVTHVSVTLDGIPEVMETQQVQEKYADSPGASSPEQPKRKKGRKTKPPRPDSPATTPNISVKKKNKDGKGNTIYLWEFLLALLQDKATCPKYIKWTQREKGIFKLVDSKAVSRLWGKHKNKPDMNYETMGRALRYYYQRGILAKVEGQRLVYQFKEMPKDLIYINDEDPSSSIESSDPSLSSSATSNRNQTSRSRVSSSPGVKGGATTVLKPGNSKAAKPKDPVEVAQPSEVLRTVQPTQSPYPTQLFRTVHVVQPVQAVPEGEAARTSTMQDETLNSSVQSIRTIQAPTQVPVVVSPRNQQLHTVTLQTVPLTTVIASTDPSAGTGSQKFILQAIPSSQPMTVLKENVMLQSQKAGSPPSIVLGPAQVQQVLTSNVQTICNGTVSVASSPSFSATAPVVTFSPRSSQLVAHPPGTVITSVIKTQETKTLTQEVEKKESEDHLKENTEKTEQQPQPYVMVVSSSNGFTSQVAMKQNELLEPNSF
# Procedure, shortened: as §1
# EHF = molecular target: T5, EHF (Homo sapiens, UniProt Q9NZC4 1-300); settings: protein: recombinant; tags: N-terminal GST; dsDNA, one strand shown
# T5 sequence: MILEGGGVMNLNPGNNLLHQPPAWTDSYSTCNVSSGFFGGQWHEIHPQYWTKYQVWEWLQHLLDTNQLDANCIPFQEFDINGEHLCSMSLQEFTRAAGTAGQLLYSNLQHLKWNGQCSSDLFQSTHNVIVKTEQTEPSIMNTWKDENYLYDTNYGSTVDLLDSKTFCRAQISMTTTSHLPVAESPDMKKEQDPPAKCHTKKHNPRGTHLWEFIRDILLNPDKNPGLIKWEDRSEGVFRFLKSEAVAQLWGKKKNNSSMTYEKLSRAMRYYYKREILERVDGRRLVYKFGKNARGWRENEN
# Procedure, shortened: as §1
# SPI1 = SPI1 (Homo sapiens, UniProt P17947 1-270); settings: protein: recombinant; tags: N-terminal GST; dsDNA, one strand shown
# Procedure, shortened: as §1
# SPIB = SPIB (Homo sapiens, UniProt Q01892 1-262); settings: protein: recombinant; tags: N-terminal GST; dsDNA, one strand shown
# Sequence of SPIB (Q01892 whole entry): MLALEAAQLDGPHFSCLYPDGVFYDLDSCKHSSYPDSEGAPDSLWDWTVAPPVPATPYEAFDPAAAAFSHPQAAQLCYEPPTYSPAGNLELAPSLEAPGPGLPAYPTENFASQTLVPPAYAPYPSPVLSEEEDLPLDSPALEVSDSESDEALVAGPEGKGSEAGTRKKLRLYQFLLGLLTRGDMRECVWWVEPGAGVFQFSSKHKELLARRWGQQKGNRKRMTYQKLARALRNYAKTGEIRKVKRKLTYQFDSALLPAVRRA
# Procedure, shortened: as §1
# ELK3 = molecular target: T6, ELK3 (Homo sapiens, UniProt P41970 1-407); settings: protein: recombinant; tags: N-terminal GST; dsDNA, one strand shown
# T6 sequence: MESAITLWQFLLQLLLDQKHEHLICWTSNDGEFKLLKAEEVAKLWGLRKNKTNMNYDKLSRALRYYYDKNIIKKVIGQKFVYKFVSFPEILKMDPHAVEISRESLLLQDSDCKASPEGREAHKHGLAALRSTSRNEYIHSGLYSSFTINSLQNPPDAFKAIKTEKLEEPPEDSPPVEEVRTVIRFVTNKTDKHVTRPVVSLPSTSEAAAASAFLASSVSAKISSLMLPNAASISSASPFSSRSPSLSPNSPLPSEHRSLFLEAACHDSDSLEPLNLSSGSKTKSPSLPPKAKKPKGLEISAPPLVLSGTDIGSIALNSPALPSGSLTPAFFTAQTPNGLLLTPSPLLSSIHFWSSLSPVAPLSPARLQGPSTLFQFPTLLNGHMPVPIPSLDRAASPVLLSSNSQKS
# Procedure, shortened: as §1
# FEV = molecular target: T7, FEV (Homo sapiens, UniProt Q99581 1-238); settings: protein: recombinant; tags: N-terminal GST; dsDNA, one strand shown
# T7 sequence: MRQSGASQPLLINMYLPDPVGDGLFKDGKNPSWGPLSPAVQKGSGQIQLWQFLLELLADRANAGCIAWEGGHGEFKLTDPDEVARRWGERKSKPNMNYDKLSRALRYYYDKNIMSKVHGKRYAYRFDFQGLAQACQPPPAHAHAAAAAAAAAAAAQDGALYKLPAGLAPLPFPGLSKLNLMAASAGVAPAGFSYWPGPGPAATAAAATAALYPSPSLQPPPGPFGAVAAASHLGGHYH
# Procedure, shortened: as §1
# ETV5 = ETV5 (Homo sapiens, UniProt P41161 1-510); settings: protein: recombinant; tags: N-terminal GST; dsDNA, one strand shown
# Sequence of ETV5 (P41161 whole entry): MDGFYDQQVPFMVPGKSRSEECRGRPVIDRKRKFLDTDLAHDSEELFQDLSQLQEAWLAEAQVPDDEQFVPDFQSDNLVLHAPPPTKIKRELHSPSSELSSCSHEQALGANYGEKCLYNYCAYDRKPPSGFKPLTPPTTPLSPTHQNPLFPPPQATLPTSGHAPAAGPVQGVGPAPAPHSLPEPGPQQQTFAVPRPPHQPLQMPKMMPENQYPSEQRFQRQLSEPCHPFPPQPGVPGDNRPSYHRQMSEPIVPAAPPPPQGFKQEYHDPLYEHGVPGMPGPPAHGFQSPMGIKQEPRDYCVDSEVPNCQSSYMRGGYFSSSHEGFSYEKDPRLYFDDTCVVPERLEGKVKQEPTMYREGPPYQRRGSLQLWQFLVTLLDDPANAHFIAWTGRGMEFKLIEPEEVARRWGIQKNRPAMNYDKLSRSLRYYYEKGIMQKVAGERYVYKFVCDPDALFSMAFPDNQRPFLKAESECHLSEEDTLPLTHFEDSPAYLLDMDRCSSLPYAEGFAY
# Procedure, shortened: as §1
# HSF1 = HSF1 (Homo sapiens, UniProt Q00613 1-529); settings: protein: recombinant; tags: N-terminal GST; chain copies: 3; dsDNA, one strand shown
# Sequence of HSF1 (Q00613 whole entry): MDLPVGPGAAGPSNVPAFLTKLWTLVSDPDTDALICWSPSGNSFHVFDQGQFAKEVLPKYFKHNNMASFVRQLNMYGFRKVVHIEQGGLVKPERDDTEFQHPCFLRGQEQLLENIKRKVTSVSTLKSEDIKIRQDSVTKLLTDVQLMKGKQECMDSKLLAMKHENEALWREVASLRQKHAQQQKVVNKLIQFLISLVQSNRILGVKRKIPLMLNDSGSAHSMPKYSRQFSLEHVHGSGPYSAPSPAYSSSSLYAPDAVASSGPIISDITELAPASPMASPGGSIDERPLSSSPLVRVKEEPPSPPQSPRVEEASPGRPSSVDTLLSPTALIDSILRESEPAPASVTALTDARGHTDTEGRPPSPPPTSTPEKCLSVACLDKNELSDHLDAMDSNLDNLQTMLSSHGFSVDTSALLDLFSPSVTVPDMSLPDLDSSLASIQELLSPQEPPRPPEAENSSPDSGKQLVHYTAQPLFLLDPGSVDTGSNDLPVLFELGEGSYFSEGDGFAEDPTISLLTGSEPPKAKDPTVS
# Procedure, shortened: as §1
# SPIC = molecular target: T8, SPIC (Homo sapiens, UniProt Q8N5J4 1-248); settings: protein: recombinant; tags: N-terminal GST; dsDNA, one strand shown
# T8 sequence: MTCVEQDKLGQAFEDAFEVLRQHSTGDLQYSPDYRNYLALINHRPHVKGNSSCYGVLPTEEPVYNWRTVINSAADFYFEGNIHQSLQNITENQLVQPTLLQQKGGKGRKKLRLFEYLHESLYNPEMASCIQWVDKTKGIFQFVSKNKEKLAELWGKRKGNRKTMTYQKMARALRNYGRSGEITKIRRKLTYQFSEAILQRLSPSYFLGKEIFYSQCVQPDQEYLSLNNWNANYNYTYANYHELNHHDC
# Procedure, shortened: as §1
# ELF4 = ELF4 (Homo sapiens, UniProt Q99607 1-663); settings: protein: recombinant; tags: N-terminal GST; dsDNA, one strand shown
# Sequence of ELF4 (Q99607 whole entry): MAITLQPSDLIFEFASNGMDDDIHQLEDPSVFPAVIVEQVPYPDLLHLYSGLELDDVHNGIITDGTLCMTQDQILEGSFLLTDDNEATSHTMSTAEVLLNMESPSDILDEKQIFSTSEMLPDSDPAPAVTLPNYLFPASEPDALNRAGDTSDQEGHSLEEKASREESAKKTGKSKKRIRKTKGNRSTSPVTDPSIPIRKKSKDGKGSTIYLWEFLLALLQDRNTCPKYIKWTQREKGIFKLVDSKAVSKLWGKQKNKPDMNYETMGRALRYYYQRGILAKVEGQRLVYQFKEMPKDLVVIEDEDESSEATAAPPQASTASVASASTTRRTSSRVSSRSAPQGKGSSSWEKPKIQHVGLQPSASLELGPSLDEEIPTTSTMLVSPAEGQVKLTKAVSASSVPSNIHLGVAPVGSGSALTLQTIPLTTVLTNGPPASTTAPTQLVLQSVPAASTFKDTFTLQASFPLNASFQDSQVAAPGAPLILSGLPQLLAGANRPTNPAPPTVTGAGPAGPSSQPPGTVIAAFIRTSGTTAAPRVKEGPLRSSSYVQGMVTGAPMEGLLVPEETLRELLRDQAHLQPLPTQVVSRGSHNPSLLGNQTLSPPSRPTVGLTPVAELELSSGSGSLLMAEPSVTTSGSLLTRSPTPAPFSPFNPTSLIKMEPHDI
# Procedure, shortened: as §1
# ELK4 = molecular target: T9, ELK4 (Homo sapiens, UniProt P28324-2 1-405); settings: protein: recombinant; tags: N-terminal GST; dsDNA, one strand shown
# T9 sequence: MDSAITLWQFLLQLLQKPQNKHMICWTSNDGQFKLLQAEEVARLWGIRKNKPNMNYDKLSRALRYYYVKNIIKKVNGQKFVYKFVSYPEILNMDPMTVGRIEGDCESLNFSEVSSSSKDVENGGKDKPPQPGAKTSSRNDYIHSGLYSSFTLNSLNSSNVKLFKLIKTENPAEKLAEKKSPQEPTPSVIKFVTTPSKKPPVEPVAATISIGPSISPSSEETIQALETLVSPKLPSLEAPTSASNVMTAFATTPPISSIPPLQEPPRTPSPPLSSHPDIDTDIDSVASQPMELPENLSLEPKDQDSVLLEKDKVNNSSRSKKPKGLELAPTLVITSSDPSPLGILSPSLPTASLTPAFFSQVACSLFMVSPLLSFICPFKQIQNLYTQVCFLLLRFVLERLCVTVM
# Procedure, shortened: as §1
# ETV2 = molecular target: T10, ETV2 (Homo sapiens, UniProt O00321 1-342); settings: protein: recombinant; tags: N-terminal GST; dsDNA, one strand shown
# T10 sequence: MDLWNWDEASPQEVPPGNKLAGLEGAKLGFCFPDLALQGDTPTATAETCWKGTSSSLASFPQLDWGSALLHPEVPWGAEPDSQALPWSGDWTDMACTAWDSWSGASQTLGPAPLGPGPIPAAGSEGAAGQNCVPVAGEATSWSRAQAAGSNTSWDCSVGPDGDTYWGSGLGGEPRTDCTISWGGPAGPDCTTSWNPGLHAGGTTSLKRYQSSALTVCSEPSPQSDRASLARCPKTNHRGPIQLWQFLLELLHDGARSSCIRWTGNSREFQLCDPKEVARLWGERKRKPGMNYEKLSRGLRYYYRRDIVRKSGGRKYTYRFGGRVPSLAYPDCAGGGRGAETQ
# Procedure, shortened: as §1
# ELF3 = molecular target: T11, ELF3 (Homo sapiens, UniProt P78545 1-371); settings: protein: recombinant; tags: N-terminal GST; dsDNA, one strand shown
# T11 sequence: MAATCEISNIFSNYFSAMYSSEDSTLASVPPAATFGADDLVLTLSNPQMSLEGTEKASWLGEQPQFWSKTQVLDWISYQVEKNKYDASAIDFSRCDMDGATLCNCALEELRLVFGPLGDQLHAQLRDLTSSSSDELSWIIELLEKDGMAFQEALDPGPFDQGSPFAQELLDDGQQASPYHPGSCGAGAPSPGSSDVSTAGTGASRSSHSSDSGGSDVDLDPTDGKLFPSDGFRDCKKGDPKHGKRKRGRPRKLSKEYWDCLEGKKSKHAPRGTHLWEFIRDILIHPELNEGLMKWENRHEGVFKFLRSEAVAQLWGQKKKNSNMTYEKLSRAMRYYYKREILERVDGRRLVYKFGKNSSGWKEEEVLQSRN
# Procedure, shortened: as §1
# CRX = CRX (Homo sapiens, UniProt O43186 1-299); settings: protein: recombinant; tags: N-terminal GST; dsDNA, one strand shown
# Sequence of CRX (O43186 whole entry): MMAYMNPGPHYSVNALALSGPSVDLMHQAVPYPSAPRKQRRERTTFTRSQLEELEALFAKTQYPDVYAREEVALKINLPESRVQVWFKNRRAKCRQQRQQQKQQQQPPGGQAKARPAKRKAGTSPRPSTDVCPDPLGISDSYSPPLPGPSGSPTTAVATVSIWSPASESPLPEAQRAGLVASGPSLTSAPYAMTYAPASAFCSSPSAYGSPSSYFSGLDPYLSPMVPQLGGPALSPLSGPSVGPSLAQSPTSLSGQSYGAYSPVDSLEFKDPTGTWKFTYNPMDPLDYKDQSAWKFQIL
# Procedure, shortened: as §1
# ETV1 = ETV1 (Homo sapiens, UniProt P50549 1-477); settings: protein: recombinant; tags: N-terminal GST; dsDNA, one strand shown
# Sequence of ETV1 (P50549 whole entry): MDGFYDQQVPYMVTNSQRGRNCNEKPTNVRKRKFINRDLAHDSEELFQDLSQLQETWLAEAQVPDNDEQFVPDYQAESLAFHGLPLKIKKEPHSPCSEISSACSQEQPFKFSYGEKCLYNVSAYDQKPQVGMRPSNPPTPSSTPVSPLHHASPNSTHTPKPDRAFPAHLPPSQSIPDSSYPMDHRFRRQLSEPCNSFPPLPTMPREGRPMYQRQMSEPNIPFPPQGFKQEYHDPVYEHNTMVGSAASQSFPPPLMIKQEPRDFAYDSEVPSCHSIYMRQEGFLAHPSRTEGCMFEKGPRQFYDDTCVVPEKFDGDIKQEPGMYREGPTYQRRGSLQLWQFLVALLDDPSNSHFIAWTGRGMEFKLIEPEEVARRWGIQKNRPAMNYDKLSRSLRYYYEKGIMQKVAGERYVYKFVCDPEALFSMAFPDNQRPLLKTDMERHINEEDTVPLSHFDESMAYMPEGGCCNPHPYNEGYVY
# Procedure, shortened: as §1
sequence,measurement,setting,value
TCTTGA,binding signal,FLI1,"1.33 fold enrichment (6-mer frequency, TF over GST control)"
same,binding signal,ELK1,"1.31 fold enrichment (6-mer frequency, TF over GST control)"
same,binding signal,GABPA,"1.33 fold enrichment (6-mer frequency, TF over GST control)"
same,binding signal,ERG,"1.24 fold enrichment (6-mer frequency, TF over GST control)"
same,binding signal,ELF1,"1.3 fold enrichment (6-mer frequency, TF over GST control)"
same,binding signal,EHF,"1.35 fold enrichment (6-mer frequency, TF over GST control)"
same,binding signal,SPI1,"1.25 fold enrichment (6-mer frequency, TF over GST control)"
same,binding signal,SPIB,"1.27 fold enrichment (6-mer frequency, TF over GST control)"
same,binding signal,ELK3,"1.29 fold enrichment (6-mer frequency, TF over GST control)"
same,binding signal,FEV,"1.3 fold enrichment (6-mer frequency, TF over GST control)"
same,binding signal,ETV5,"1.14 fold enrichment (6-mer frequency, TF over GST control)"
same,binding signal,HSF1,"1.61 fold enrichment (6-mer frequency, TF over GST control)"
same,binding signal,SPIC,"1.21 fold enrichment (6-mer frequency, TF over GST control)"
same,binding signal,ELF4,"1.33 fold enrichment (6-mer frequency, TF over GST control)"
same,binding signal,ELK4,"1.4 fold enrichment (6-mer frequency, TF over GST control)"
same,binding signal,ETV2,"1.2 fold enrichment (6-mer frequency, TF over GST control)"
same,binding signal,ELF3,"1.19 fold enrichment (6-mer frequency, TF over GST control)"
same,binding signal,CRX,"1.44 fold enrichment (6-mer frequency, TF over GST control)"
same,binding signal,ETV1,"1.17 fold enrichment (6-mer frequency, TF over GST control)"
